The source of these data is PubChem BioAssay (Tox21).

For test [1], the target named is Cytochrome P450 2C19 (Homo sapiens) (UniProt P33261). The experiment in a line: Cytochrome P450 Family 2 Subfamily C Member 19 (CYP2C19) small molecule antagonists: luciferase reporter qHTS assay (AID 1671197). Note: nearly all actives have a fitted effect of over 65% in size. The method, boiled down:
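First, compounds are pinned into enzyme-substrate mix and held 10 min at room temperature. Second, NADPH regeneration solution is added and plates incubate 1 h at 37C. Third, detection reagent is added and luminescence read after 20 min.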

The target of test [2] is Cytochrome P450 2C9 (Homo sapiens) (UniProt P11712). The test can be described thus: Cytochrome P450 Family 2 Subfamily C Member 9 (CYP2C9) small molecule antagonists: luciferase reporter qHTS assay (AID 1671198). Note: nearly all actives have a fitted effect of over 50% in size. An outline of the steps:
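P450-Glo proluciferin substrate with CYP2C9 enzyme; 10 min RT preincubation, then NADPH regeneration 1 h at 37C; luciferin detection reagent 20 min RT, luminescence in relative luminescence units.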

Test [3] has as its target Cytochrome P450 1A2 (Homo sapiens) (UniProt P05177). The experiment in a line: Cytochrome P450 Family 1 Subfamily A Member 2 (CYP1A2) small molecule antagonists: luciferase reporter qHTS assay (AID 1671199). Note: nearly all actives have a fitted effect of over 50% in size. The method, boiled down: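 Signal from luciferin formed by CYP1A2 from a proluciferin substrate is read as luminescence, expressed in relative luminescence units. Compounds sit with enzyme 10 min, NADPH-driven reaction runs 1 h, all at room temperature.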

Test [4] has as its target Voltage-gated inwardly rectifying potassium channel KCNH2 (Homo sapiens) (UniProt Q12809). The experiment in a line: Human Ether-a-go-go-Related Gene (hERG) channel small molecule antagonists: fluorescence cell-based qHTS assay (AID 1671200). Note: nearly all actives have a fitted effect of over 50% in size. An outline of the steps:
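hERG-U2OS cells plated overnight at 37 C, loaded with FluxOR II dye 1 h at RT in dark; after 10 min, thallium stimulus added. Fluorescence (480/540 nm) read kinetically for 2 min at 1 s intervals.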

The target of test [5] is Cytochrome P450 3A4 (Homo sapiens) (UniProt P08684). The test can be described thus: Cytochrome P450 Family 3 Subfamily A Member 4 (CYP3A4) small molecule antagonists: luciferase reporter qHTS assay (AID 1671201). Note: nearly all actives have a fitted effect of over 50% in size. The method, boiled down:
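P450-Glo CYP3A4 luminescent assay: compounds preincubated 10 min at room temperature with enzyme and proluciferin substrate, NADPH regeneration added, 1 h room-temperature reaction, stopped with luciferin detection reagent; luminescence read after 20 min. Ketoconazole positive control.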

Structures are written as SMILES. Where “and” joins values, the source holds several entries; their conditions need not be identical. Identical values can stand only once. Inconclusive results are not listed. Calls of active or inactive are those of the source. Calls come from the whole dose curve; as a rule, active = well fitted curve in the direction sought with a large enough effect in the repeat runs; inconclusive = weak or mixed curves; inactive = no such curve, though single readings can be large; an effect the other way counts as inactive or inconclusive.
Potency is the fitted concentration of half-maximal effect.

Sequence of Voltage-gated inwardly rectifying potassium channel KCNH2 (Homo sapiens) (Q12809 whole entry, looked up): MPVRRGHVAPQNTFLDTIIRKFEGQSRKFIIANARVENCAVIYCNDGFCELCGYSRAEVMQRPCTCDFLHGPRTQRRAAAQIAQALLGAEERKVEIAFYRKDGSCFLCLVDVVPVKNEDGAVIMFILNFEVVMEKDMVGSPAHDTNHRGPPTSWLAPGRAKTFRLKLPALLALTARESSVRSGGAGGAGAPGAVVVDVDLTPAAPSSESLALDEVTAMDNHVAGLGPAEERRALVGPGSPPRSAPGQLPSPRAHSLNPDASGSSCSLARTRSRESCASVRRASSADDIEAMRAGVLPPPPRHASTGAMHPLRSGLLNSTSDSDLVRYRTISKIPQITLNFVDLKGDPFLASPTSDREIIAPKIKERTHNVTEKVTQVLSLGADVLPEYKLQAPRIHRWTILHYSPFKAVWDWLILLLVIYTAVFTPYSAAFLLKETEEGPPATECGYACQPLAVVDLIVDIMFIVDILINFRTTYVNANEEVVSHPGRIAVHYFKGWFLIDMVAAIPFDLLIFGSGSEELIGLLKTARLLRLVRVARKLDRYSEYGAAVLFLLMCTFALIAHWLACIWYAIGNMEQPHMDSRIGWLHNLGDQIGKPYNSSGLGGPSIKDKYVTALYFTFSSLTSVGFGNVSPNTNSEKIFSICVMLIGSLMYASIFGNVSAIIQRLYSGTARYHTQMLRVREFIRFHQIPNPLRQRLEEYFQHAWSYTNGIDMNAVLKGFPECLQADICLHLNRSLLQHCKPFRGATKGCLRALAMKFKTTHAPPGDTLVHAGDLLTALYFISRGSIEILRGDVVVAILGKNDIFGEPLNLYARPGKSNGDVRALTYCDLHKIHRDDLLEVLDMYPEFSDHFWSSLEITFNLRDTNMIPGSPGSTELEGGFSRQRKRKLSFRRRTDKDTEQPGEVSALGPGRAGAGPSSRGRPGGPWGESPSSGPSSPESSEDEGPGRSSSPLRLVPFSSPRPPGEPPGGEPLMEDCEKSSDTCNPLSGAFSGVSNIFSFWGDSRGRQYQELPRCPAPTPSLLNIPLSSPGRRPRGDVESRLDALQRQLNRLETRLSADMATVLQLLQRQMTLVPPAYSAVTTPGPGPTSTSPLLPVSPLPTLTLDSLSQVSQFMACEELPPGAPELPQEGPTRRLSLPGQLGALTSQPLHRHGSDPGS
Sequence of Cytochrome P450 2C9 (Homo sapiens) (P11712 whole entry, looked up): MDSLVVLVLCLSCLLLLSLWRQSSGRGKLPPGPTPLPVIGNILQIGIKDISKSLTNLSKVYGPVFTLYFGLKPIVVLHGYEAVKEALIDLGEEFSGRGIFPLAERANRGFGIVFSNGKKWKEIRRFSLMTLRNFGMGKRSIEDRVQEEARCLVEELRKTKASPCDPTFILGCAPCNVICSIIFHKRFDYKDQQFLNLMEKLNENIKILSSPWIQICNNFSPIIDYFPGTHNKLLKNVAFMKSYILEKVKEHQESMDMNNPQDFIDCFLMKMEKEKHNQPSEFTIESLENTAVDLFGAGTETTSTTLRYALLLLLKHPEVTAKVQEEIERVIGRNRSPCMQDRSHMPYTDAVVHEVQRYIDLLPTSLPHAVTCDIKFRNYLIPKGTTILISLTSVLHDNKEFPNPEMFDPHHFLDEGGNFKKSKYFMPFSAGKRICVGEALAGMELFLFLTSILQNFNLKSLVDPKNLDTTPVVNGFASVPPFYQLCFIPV
Sequence of Cytochrome P450 2C19 (Homo sapiens) (P33261 whole entry, looked up): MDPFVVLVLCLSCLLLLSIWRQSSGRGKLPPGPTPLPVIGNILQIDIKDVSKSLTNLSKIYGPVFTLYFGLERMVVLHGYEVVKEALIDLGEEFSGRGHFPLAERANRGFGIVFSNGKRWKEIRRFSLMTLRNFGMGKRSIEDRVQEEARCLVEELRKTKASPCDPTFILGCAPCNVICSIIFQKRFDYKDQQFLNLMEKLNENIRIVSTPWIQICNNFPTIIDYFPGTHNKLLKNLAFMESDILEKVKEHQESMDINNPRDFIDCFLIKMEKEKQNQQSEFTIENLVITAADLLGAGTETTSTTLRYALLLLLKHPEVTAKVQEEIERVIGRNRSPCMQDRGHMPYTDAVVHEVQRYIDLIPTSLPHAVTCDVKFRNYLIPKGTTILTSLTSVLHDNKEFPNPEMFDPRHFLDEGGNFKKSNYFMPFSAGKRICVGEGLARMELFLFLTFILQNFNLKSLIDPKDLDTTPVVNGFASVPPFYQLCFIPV
Sequence of Cytochrome P450 1A2 (Homo sapiens) (P05177 whole entry, looked up): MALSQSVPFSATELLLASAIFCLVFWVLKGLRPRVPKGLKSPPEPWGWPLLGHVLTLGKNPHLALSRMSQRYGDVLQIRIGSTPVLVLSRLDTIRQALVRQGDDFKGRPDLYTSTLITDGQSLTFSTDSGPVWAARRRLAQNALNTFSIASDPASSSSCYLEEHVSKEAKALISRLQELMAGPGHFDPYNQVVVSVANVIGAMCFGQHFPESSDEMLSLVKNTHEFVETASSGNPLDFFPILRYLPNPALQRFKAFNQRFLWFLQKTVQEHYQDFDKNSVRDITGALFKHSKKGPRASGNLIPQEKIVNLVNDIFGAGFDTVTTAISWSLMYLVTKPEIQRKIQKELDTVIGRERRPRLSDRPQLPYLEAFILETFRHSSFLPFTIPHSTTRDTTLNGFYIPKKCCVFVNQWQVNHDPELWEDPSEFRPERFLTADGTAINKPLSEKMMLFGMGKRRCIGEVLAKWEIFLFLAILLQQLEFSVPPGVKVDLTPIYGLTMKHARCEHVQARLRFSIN
Sequence of Cytochrome P450 3A4 (Homo sapiens) (P08684 whole entry, looked up): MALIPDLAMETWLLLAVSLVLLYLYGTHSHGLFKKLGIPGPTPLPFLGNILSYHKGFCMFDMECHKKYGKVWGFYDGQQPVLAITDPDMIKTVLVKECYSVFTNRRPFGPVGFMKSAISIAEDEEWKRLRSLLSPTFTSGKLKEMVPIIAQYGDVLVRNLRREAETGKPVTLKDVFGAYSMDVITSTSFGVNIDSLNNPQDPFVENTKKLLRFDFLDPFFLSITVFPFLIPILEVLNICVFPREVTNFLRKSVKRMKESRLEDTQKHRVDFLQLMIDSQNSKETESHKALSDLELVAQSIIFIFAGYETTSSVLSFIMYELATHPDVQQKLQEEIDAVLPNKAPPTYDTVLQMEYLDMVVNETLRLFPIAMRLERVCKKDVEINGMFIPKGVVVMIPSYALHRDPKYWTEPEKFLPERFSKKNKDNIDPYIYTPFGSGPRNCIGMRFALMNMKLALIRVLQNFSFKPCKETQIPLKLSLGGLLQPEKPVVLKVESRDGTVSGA

As to `C=CC(=O)OCCOC(=O)C=C`, the Potency entry in test [1], in test [2], in test [3], in test [4] and in test [5] was “inactive” throughout.

With `O=c1oc2cc(O)ccc2c2oc3cc(O)ccc3c12`, the Potency was 76.4 µM (active) in test [1], 68.1 µM (active) in test [2], 8.57 µM (active) in test [3] and 19.2 µM (active) in test [5]. Also, in test [4], the Potency result is “inactive”.

On to `COc1c(C)c2c(c(O)c1C/C=C(\C)CCC(=O)OCCN1CCOCC1)C(=O)OC2`, for which the Potency entry in test [1], in test [3] and in test [4] was “inactive” throughout. Also, the Potency in test [2] is 13.8 µM (active).

For `O=C(O)c1cc(O)c2ccccc2c1O`, the Potency in test [1] was 7.1 µM (active); in test [2], 15.9 µM (active); in test [3], 5.64 µM (active).

`C#C[C@]1(O)CC[C@H]2[C@@H]3[C@H](C)CC4=C(CCC(=O)C4)[C@H]3CC[C@@]21C`: the Potency in test [1] is 3.89 µM (active); in test [2] it was 13.8 µM (active); in test [3], 24.5 µM (active). Further, in test [4], the Potency result is “inactive”.

Consider `CNC(=O)c1ccccc1Sc1ccc2c(/C=C/c3ccccn3)n[nH]c2c1`, for which the Potency in test [1] was 17.4 µM (active); in test [2] it was 6.92 µM (active); in test [3], 2.75 µM (active). Further, the Potency result in test [4] was “inactive”.

In the case of `S=c1nccc[nH]1`, the values for the Potency in test [1], in test [2] and in test [3] were 31.8 µM (active), 20 µM (active) and 35.6 µM (active), respectively. Moreover, the Potency result in test [4] and in test [5] was “inactive” each time.

Consider `O=C1CCCCCCCCCCCCCCCO1`, for which the Potency result in test [1], in test [2], in test [3] and in test [4] was “inactive” in each case.

On to `CCc1cccc(CC)c1NC(=O)CN(CC(=O)O)CC(=O)O`, for which the Potency entry in test [1], in test [2], in test [3], in test [4] and in test [5] was “inactive” each time.

With `CCCCNS(=O)(=O)c1ccc(C)cc1`, the Potency in test [1] was 5.64 µM (active); in test [2], 22.4 µM (active); in test [3] it was 31.7 µM (active). Moreover, the Potency entry in test [4] is “inactive”.

On to `CC(=O)Oc1cc2c(s1)CCN(C(C(=O)C1CC1)c1ccccc1F)C2` (configuration not stated), for which the Potency in test [1] was 6.92 µM (active); in test [2], 13.8 µM (active). Besides, the Potency result in test [3] is “inactive”.

Regarding `CCC(CC)(CC(=O)Nc1cccc(/C=C/c2nc(C3CCC3)cs2)c1)C(=O)O`, the Potency result in test [1] and in test [4] was “inactive” each time. The Potency in test [2] is 27.5 µM (active); in test [3], 24.5 µM (active).

As for `CCCCC(CC)COC(=O)CCCCC(=O)OCc1ccccc1` (configuration not stated), the Potency in test [1] is 35.6 µM (active); in test [2], 15.9 µM (active); in test [3], 56.4 µM (active). The Potency result in test [4] was “inactive”.

For `COc1ccc2c(c1)c(CC(=O)OC/C=C(\C)CC/C=C(\C)CCC=C(C)C)c(C)n2C(=O)c1ccc(Cl)cc1`, the values for the Potency in test [1], in test [2] and in test [3] were 15.5 µM (active), 17.4 µM (active) and 17.4 µM (active), respectively. Further, the Potency result in test [4] was “inactive”.

For the molecule `Cc1cccc2cccnc12`, the values for the Potency in test [1] and in test [3] were 70.5 µM (active) and 44.5 µM (active), respectively. For the same molecule, the Potency result in test [2], in test [4] and in test [5] was “inactive” throughout.

`CC(N=C(NC#N)Nc1ccncc1)C(C)(C)C` (configuration not stated): the results for the Potency in test [1] and in test [2] were 1.55 µM (active) and 13.8 µM (active), respectively. The Potency result in test [3] and in test [4] was “inactive” throughout.

For the molecule `COC(=O)Nc1nc2ccc(C(=O)c3ccccc3)cc2[nH]1`, the Potency entry in test [1], in test [2], in test [4] and in test [5] was “inactive” each time. Moreover, the Potency in test [3] was 12.9 µM (active).

Regarding `Cc1cccc(C)c1NC(=O)c1ccc(N)cc1`, the Potency result in test [1], in test [2], in test [3] and in test [4] was “inactive” throughout.

`COc1ccc2cc1Oc1ccc(cc1)C[C@H]1c3c(cc4c(c3Oc3cc5c(cc3OC)CCN(C)[C@@H]5C2)OCO4)CCN1C`: the Potency entry in test [1] and in test [3] was “inactive” throughout. In addition, the Potency in test [2] is 30.9 µM (active); in test [4] it was 9.52 µM (active).

For the molecule `c1ccc(C(O[C@@H]2CCCN(CCc3ccc4c(c3)OCO4)C2)c2ccccc2)cc1`, the Potency was 35.6 µM (active) in test [1], 17.8 µM (active) in test [2], 39.9 µM (active) in test [3] and 0.977 µM (active) in test [4].

As for `CC(C)(C)c1csc(-c2cc3cc(OCc4ccccc4CC(=O)O)ccc3o2)n1`, the Potency result in test [1], in test [3], in test [4] and in test [5] was “inactive” each time. Moreover, in test [2], the Potency is 56.4 µM (active).

On to `C#Cc1ccc(-c2ccccc2F)cc1`, for which the figures for the Potency in test [1], in test [2] and in test [3] were 7.76 µM (active), 15.5 µM (active) and 0.911 µM (active), respectively. Also, in test [4], the Potency entry was “inactive”.

For the molecule `CN(C)Cc1cc(C(C)(C)C)c(O)c(C(C)(C)C)c1`, the Potency is 10 µM (active) in test [1] and 11.2 µM (active) in test [2].

`CCOC(=O)Cn1cccc1-c1nc(-c2ccc(OC)cc2)c(-c2ccc(OC)cc2)s1`: the Potency in test [1] and in test [2] was 3.89 µM (active) each time. Further, the Potency result in test [3] and in test [4] was “inactive” throughout.

As to `C#CC1(O)CC[C@H]2[C@@H]3CCC4=CCCC[C@@H]4[C@H]3CC[C@@]21C` (some centres not stated), the Potency was 7.96 µM (active) and 11 µM (active) in test [1]; 7.1 µM (active) and 6.92 µM (active) in test [2]; 39.9 µM (active) in test [3].

As for `CN(C)[C@@H](CCOc1cccc2ccccc12)c1ccccc1`, the Potency in test [1] is 0.977 µM (active); in test [2], 15.5 µM (active); in test [3] it was 7.76 µM (active); in test [4] it was 6.01 µM (active).

Turning to `CCCc1ccc(OCC(=O)N2CCN(C(=O)COc3ccc(CCC)cc3OC)CC2)c(OC)c1`, the Potency in test [1] was 3.47 µM (active); in test [2], 3.47 µM (active); in test [4], 1.34 µM (active). In addition, the Potency result in test [3] is “inactive”.

As to `CCCC(=O)OCOC(=O)C1=C(C)NC(C)=C(C(=O)OC)C1c1cccc(Cl)c1Cl` (configuration not stated), the Potency in test [1] is 1.74 µM (active); in test [2], 2.19 µM (active).

As to `CC(C)(C)NSc1nc2ccccc2s1`, the Potency in test [1] is 32.2 µM (active); in test [2], 16.2 µM (active); in test [3] it was 32.2 µM (active). Further, in test [4], the Potency entry was “inactive”.

On to `CCCCN(CCCC)CC(O)c1cc(Cl)cc2c1-c1ccc(Cl)cc1/C2=C/c1ccc(Cl)cc1` (configuration not stated), for which the Potency is 17.4 µM (active) in test [1], 17.4 µM (active) in test [2], 16.2 µM (active) in test [3] and 2.68 µM (active) in test [4].

For `CCCCCCCC/C=C\CCCCCCCCN`, the Potency in test [1] was 4.36 µM (active); in test [2] it was 38.9 µM (active); in test [3], 12.9 µM (active). In addition, the Potency entry in test [4] is “inactive”.

As for `O=[N+]([O-])c1ccc(O)cc1C(F)(F)F`, the Potency entry in test [1] and in test [4] was “inactive” each time. For the same molecule, the Potency is 22.4 µM (active) in test [2] and 35.6 µM (active) in test [3].

`O=C1CCc2cc(OCCCCc3nnnn3C3CCCCC3)ccc2N1`: the Potency result in test [1], in test [3] and in test [4] was “inactive” in each case. In addition, the Potency in test [2] was 12.3 µM (active).
